Where “and” joins values, the source holds several entries; their conditions need not be identical. Identical values can stand only once. Calls of active or inactive are those of the source. No rule for the calls is given here.
Key:
[1] = liver-stage malaria parasite load reduction – cell-based, known kinase inhibitor set, luminescence, hepatoma host viability (AID 624392); conditions: Plasmodium liver stage in hepatoma cells, luciferase luminescence, concentration not given here; liver cell % of control: measured here: host liver cell viability; parasite % of control: stronger effect = lower value;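 also: infected cells incubated roughly two days before readout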
[2] = altered dexamethasone sensitivity, NF-kB reporter, cell-based, luciferase, IL-1B stimulus (AID 624486); conditions: IL-1B + dexamethasone, luminescence; percent of negative control (+Dex): actives lie on both sides, concentration not given here; z-score: measured here: IL-1B alone, no Dex;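 as to percent of negative control (+Dex): 100% = mean signal of vehicle control wells on the plate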
[3] = target: Cellular tumor antigen p53 (Homo sapiens) (UniProt P04637); test: GFP-p53 level modulators in HPV16+ cells – imaging, known kinase inhibitor set, EGFP/DsRed ratio (AID 1053116); conditions: GFP-p53 stability, stronger effect = higher value; EGFP object count: measured here: GFP-p53 positive objects count;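 also: cells exposed to compounds for 24 h at 37 °C before reading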
[4] = inducers of IRF3 signaling, differentiated THP-1 – cell-based, PMA-stimulated THP-1, luminescence (AID 1053176); conditions: PMA-differentiated THP-1, IRF3 reporter luminescence; stronger effect = higher value

Sequence of Cellular tumor antigen p53 (Homo sapiens) (P04637 whole entry, looked up): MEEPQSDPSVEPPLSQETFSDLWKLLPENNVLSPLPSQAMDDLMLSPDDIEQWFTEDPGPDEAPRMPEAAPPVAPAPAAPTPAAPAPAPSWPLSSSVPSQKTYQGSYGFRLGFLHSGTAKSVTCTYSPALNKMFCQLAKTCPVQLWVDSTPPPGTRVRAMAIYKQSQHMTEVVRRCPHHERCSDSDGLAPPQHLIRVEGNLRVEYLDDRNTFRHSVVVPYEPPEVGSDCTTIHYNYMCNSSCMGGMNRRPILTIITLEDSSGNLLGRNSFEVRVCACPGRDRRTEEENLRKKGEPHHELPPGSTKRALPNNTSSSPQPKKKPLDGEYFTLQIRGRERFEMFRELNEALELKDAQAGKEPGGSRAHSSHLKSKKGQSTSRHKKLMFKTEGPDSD

| Compound | liver cell % of control [1] | parasite % of control [1] | percent of negative control (+Dex) [2] | z-score [2] | EGFP object count [3] | EGFP/DsRed ratio [3] | fraction signal [4] |
| --- | --- | --- | --- | --- | --- | --- | --- |
| O=C1NC(=NC(CO)Cc2ccccc2)SC1=Cc1ccc2ncccc2c1 (stereo not given) | 107% and 106% | 258% (inactive) and 60% (inactive) | 91.5% (inactive) and 102% (inactive) | -0.515 and 0.03 | 6.5 and 4 | 0.117 (inactive) and 0.195 (inactive) | -0.0075 (inactive) and -0.0115 (inactive) |
| CC(=O)N[C@H](Cc1ccc(OP(=O)(O)O)cc1)C(=O)N[C@@H]1CCC(=O)N2CCC[C@@H](C(=O)N[C@H]3CCc4ccccc43)N2C1=O | 122% | 61.5% (inactive) | 95.5% (inactive) | 0.9 | 6 | 0.211 (inactive) | -0.003 (inactive) |
| Cn1c(=O)c(Oc2ccc(F)cc2F)cc2cnc(NC3CCC(O)CC3)nc21 (stereo not given) | 112% | 60.3% (inactive) | 85% (inactive) | -0.62 | 5 | 0.154 (inactive) | -0.0095 (inactive) |
| Cn1cc(C2=C(c3cccc(NCC(O)CO)c3)C(=O)NC2=O)c2cc(Cl)ccc21 (stereo not given) | 134% | 44.5% (inactive) | 140% (active) | -1.56 | 15 | 0.196 (inactive) | -0.0005 (inactive) |
| CC(C)c1[nH]nc2c1N=C(c1ccccc1Cl)c1cc([N+](=O)[O-])ccc1N2 | 105% | 61.2% (inactive) | 108% (inactive) | 0.05 | 50.5 | 1.11 (active) | -0.0115 (inactive) |
| CN=C1NC(=O)C(=Cc2ccc3ncccc3c2)S1 | 82.2% | 65.3% (inactive) | 98.5% (inactive) | -0.23 | 2 | 0.0435 (inactive) | 0.0015 (inactive) |
| Cc1[nH]n(-c2ccccc2)c(=O)c1C(=O)c1ccccc1 | 103% | 53.4% (inactive) | 97% (inactive) | 0.12 | 5 | 0.115 (inactive) | -0.0005 (inactive) |
| Cn1cc(C2=C(c3c4n(c5ccccc35)CC(CN)C4)C(=O)NC2=O)c2ccccc21 (stereo not given) | 97.6% | 48.9% (inactive) | 100% (inactive) | -0.23 | 6.5 | 0.00726 (inactive) | -0.005 (inactive) |
| Cc1nc2sc3c(N)ncnc3c2c(C)c1C | 140% | 42% (inactive) | 77.5% (inactive) | -1.64 | 5 | 0.308 (inactive) | -0.003 (inactive) |
| COc1cc(F)c(F)cc1C(=O)c1cnc(NC2CCN(S(C)(=O)=O)CC2)nc1N | 107% | 392% (inactive) | 79% (inactive) | -1.08 | 1 | 0.11 (inactive) | -0.003 (inactive) |
| Nc1c(C(=O)c2cccc(-c3cccnc3)c2)cnn1-c1ccc(F)cc1 | 219% | 7.92% (inactive) | 111% (inactive) | 0.475 | 3 | 0.0451 (inactive) | -0.005 (inactive) |
| Cn1cc(C2=C(c3ccccc3)C(=O)NC2=O)c2ccccc21 | 104% | 41% (inactive) | 96% (inactive) | -0.33 | 9.5 | 0.26 (inactive) | -0.001 (inactive) |
| CN1CCN(CC#Cc2cccc(C(=O)c3cnn(-c4ccc(F)cc4)c3N)c2)CC1 | 96.5% | 46.3% (inactive) | 104% (inactive) | 0.495 | 3.5 | 0.0523 (inactive) | 0.0015 (inactive) |
| Cn1cc(C2=C(c3cccc4ccccc34)C(=O)NC2=O)c2ccccc21 | 108% | 33.9% (inactive) | 95.5% (inactive) | -1.1 | 14 | 0.386 (inactive) | -0.007 (inactive) |
| N#Cc1ccc(C(=O)c2cnn(-c3ccc(F)cc3)c2N)cc1 | 103% | 59.8% (inactive) | 131% (active) | 1.97 | 13 | 0.456 (inactive) | 0.0095 (inactive) |
| Nc1c(C(=O)c2cccc(OCCN3CCOCC3)c2)cnn1-c1ccc(F)cc1 | 121% | 47.9% (inactive) | 100% (inactive) | 0.485 | 4 | 0.127 (inactive) | -0.009 (inactive) |
| O=C1NC(=NCc2ccccc2)SC1=Cc1ccc2ncccc2c1 | 99.5% | 34.9% (inactive) | 92.5% (inactive) | -0.26 | 7 | 0.173 (inactive) | -0.003 (inactive) |
| Cn1c(=O)c(Oc2ccc(F)cc2F)cc2cnc(NC3CCS(=O)(=O)CC3)nc21 | 106% | 43.3% (inactive) | 97.5% (inactive) | 0.51 | 5 | 0.324 (inactive) | 0.001 (inactive) |
| O=C1NC(=NCCc2ccccc2Cl)SC1=Cc1ccc2ncccc2c1 | 121% | 44.8% (inactive) | 90% (inactive) | 0 | 4.5 | 0.105 (inactive) | -0.003 (inactive) |
| O=C1NC(=NCc2ccccn2)SC1=Cc1ccc2ncccc2c1 | 105% | 37.5% (inactive) | 94% (inactive) | 0.165 | 6.5 | 0.264 (inactive) | 0.01 (inactive) |

| Compound | liver cell % of control [1] | parasite % of control [1] | percent of negative control (+Dex) [2] | z-score [2] | EGFP object count [3] | EGFP/DsRed ratio [3] | fraction signal [4] |
| --- | --- | --- | --- | --- | --- | --- | --- |
| O=C1NC(=NCCc2ccc(Br)cc2)SC1=Cc1ccc2ncccc2c1 | 140% | 66.4% (inactive) | 99.5% (inactive) | -0.18 | 3 | 0.0813 (inactive) | 0.006 (inactive) |
| O=C1NC(=NCc2c(Cl)cccc2Cl)SC1=Cc1ccc2ncccc2c1 | 106% | 51.5% (inactive) | 101% (inactive) | 0.16 | 2.5 | 0.0754 (inactive) | -0.009 (inactive) |
| O=C1NC(=NCc2ccccc2Cl)SC1=Cc1ccc2ncccc2c1 | 108% | 42.1% (inactive) | 95% (inactive) | -0.715 | 9 | 0.384 (inactive) | -0.0075 (inactive) |
| CC(CO)Nc1cc(-c2[nH]c3cccnc3c2-c2ccc(F)cc2)ccn1 (stereo not given) | 124% | 78.1% (inactive) | 85.5% (inactive) | -0.435 | 4.5 | 0.0626 (inactive) | -0.0075 (inactive) |
| Nc1c(C(=O)c2cccc(-c3ccc[n+]([O-])c3)c2)cnn1-c1ccc(F)cc1F | 105% | 45.9% (inactive) | 101% (inactive) | 0.065 | 3.5 | 0.063 (inactive) | -0.0155 (inactive) |
| COc1cccc2c1c(C1=C(c3cn(C)c4ccccc34)C(=O)NC1=O)cn2C | 85.8% | 34.6% (inactive) | 103% (inactive) | 0.84 | 12.5 | 0.282 (inactive) | -0.0155 (inactive) |
| Nc1c(C(=O)c2cccc(CCC3(O)CCCC3)c2)cnn1-c1ccc(F)cc1 | 112% | 81% (inactive) | 105% (inactive) | -0.24 | 2.5 | 0.0989 (inactive) | -0.0005 (inactive) |
| Nc1c(C(=O)c2cccc(-c3cccnc3)c2)cnn1-c1ccc(F)cc1F | 175% | 28.3% (inactive) | 110% (inactive) | 0.74 | 4.5 | 0.0328 (inactive) | 0.0015 (inactive) |
| O=C1OC(=O)C(c2c[nH]c3ccccc23)=C1c1c[nH]c2ccccc12 | 99.6% | 48.8% (inactive) | 95% (inactive) | 1 | 3.5 | 0.0625 (inactive) | -0.018 (inactive) |
| COc1cc[nH]c1C=C1C(=O)Nc2ccc(F)c(C#CC3(O)CCNCC3)c21 | 70.4% | 10.7% (inactive) | 108% (inactive) | -2.18 | 467 | 3.03 (inactive) | -0.005 (inactive) |
| O=c1c(Oc2ccc(F)cc2F)cc2cnc(NC3CCOCC3)nc2n1CCCO | 122% | 71.8% (inactive) | 92% (inactive) | -0.815 | 2.5 | 0.0231 (inactive) | 0.0075 (inactive) |
| O=C1NC(O)C(c2c[nH]c3ccccc23)=C1c1c[nH]c2ccccc12 (stereo not given) | 141% | 47.1% (inactive) | 93% (inactive) | 0.455 | 4 | 0.15 (inactive) | 0.001 (inactive) |
| CS(=O)(=O)CCc1cccc(C(=O)c2cnn(-c3ccc(F)cc3)c2N)c1 | 95.7% | 45.3% (inactive) | 102% (inactive) | 1.1 | 1.5 | 0.152 (inactive) | -0.0075 (inactive) |
| CNCCCn1cc(C2=C(c3cn(C)c4ccccc34)C(=O)NC2=O)c2ccccc21 | 82% | 60.5% (inactive) | 102% (inactive) | 0.035 | 2.5 | 0.00316 (inactive) | -0.0095 (inactive) |
| Cn1c(=O)c(Oc2ccc(F)cc2)cc2cnc(NC3CCOCC3)nc21 | 106% | 64.1% (inactive) | 104% (inactive) | 0.86 | 3.5 | 0.251 (inactive) | -0.0055 (inactive) |
| COc1cccc(C2=C(c3cn(C)c4ccccc34)C(=O)NC2=O)c1 | 216% | 15.4% (inactive) | 110% (inactive) | -0.735 | 9.5 | 0.204 (inactive) | -0.003 (inactive) |
| COc1cc[nH]c1C=C1C(=O)Nc2ccc(F)c(I)c21 | 98.3% | 40.2% (inactive) | 98% (inactive) | 0.98 | 46 | 0.596 (inactive) | 0.0015 (inactive) |
| Cn1cc(C2=C(Sc3ccccc3)C(=O)NC2=O)c2ccccc21 | 92.3% | 50.7% (inactive) | 99.5% (inactive) | 0.02 | 2.5 | 0.0664 (inactive) | 0.008 (inactive) |
| CN1CC2Cc3c(C4=C(c5cn(C)c6ccccc56)C(=O)NC4=O)c4ccccc4n3CC2C1 (stereo not given) | 79.3% and 90.1% | 36.7% (inactive) and 27% (inactive) | 98.5% (inactive) | -0.62 and -0.215 | 2.5 and 3.5 | 0.0121 (inactive) and 0.0134 (inactive) | -0.005 (inactive) and -0.0135 (inactive) |
| N#CCn1c(=O)c(Oc2ccc(F)cc2F)cc2cnc(NC3CCOCC3)nc21 | 96.2% | 58.4% (inactive) | 97% (inactive) | -0.11 | 2.5 | 0.064 (inactive) | -0.007 (inactive) |
